PubChem BioAssay
Active and inactive are the calls of the source. Unless noted, no rule for the calls is given here.

Experiments:
[1] = resazurin metabolic signal in HepG2 cells – cell-based, resazurin fluorescence, 24 h, PK04 Diversity Set, profiling panel (AID 1172); settings: HepG2 viability, higher = more signal; also: test concentration not given here
[2] = budding yeast growth changes without added modifier – OD600, strain BY4716, 24 h, basal condition, primary screen (AID 1173); settings: S. cerevisiae BY4716 growth, OD600, 24 h; higher = more signal, called active from +8 up or from −8 down
[3] = viability profiling in MM1S myeloma cells – cell-based, resazurin fluorescence, basal, 24 h, PK04 Diversity Set, profiling panel (AID 1174); settings: higher = more signal, called active from +8 up or from −8 down;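 also: MM1S multiple myeloma cell line; test concentration not given here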
[4] = target: Dihydroorotate dehydrogenase (quinone), mitochondrial (Plasmodium falciparum (isolate 3D7)) (UniProt Q08210); assay: inhibition of P. falciparum DHODH – biochemical, C-terminal His tag, absorbance 600 nm, primary screen (AID 1175); settings: PfDHODH enzyme, DCIP absorbance 600 nm; higher = more signal, called active from +8 up or from −8 down;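 also: recombinant parasite enzyme with a five histidine tag at its C terminus; test concentration not given here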
[5] = inhibition of PAO1 biofilm formation – strain PAO1, LB-PBS medium, absorbance 600 nm, primary screen (AID 1176); also: test concentration not given here; settings: P. aeruginosa PAO1 growth/biofilm, A600, 12 h; higher = more signal
[6] = growth modulation of vineyard yeast isolate – strain RM11-1a, OD600, basal, 24 h, primary screen (AID 1177);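 also: cultures grown under basal conditions with no added stressor; test concentration not given here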; settings: S. cerevisiae RM11-1a growth, OD600, 24 h; higher = more signal, called active from +8 up or from −8 down
[7] = growth of efflux-deficient E. coli DRC39 – strain DRC39, OD650, 24 h, E. coli filamentation inducers, primary screen (AID 1178);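 also: growth measured as culture turbidity by optical density at 650 nm; test concentration not given here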; settings: E. coli DRC39 acrAB, higher = more signal, called active from +8 up or from −8 down
[8] = growth of efflux-deficient E. coli DRC39 – strain DRC39, OD650, 48 h, E. coli filamentation inducers, primary screen (AID 1179);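 also: screen aims at cell division blockers that make cells filament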; settings: E. coli DRC39 delta-acrAB growth, higher = more signal, called active from +8 up or from −8 down
[9] = viability profiling in RPMI8226 myeloma cells – cell-based, resazurin fluorescence, basal, 24 h, PK04 Diversity Set, profiling panel (AID 1180); settings: higher = more signal;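 also: RPMI8826 multiple myeloma cell line at 5000 cells per well; test concentration not given here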
[10] = target: E3 ubiquitin-protein ligase XIAP (Homo sapiens) (UniProt P98170); assay: small molecules binding XIAP protein – biophysical, small-molecule microarray, fluorescence 635 nm, primary screen (AID 1181); settings: higher = more signal;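 also: score merges 667 nm emission and signal to noise over triplicate slides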
Chain of E3 ubiquitin-protein ligase XIAP (Homo sapiens) (P98170 whole entry, looked up): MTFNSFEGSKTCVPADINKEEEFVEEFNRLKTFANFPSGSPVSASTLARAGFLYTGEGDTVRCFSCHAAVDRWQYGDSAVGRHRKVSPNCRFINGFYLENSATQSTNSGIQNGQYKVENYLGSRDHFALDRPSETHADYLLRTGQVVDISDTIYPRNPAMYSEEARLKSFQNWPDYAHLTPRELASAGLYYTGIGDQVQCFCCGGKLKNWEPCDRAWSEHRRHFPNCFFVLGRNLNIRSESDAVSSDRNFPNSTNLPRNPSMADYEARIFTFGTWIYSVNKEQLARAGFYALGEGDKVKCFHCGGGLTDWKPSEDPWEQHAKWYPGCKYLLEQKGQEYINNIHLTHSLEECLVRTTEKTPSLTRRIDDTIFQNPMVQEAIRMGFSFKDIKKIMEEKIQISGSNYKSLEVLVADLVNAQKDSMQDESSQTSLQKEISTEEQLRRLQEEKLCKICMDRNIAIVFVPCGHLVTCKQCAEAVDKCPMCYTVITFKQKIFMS

Chain of Dihydroorotate dehydrogenase (quinone), mitochondrial (Plasmodium falciparum (isolate 3D7)) (Q08210 whole entry, looked up): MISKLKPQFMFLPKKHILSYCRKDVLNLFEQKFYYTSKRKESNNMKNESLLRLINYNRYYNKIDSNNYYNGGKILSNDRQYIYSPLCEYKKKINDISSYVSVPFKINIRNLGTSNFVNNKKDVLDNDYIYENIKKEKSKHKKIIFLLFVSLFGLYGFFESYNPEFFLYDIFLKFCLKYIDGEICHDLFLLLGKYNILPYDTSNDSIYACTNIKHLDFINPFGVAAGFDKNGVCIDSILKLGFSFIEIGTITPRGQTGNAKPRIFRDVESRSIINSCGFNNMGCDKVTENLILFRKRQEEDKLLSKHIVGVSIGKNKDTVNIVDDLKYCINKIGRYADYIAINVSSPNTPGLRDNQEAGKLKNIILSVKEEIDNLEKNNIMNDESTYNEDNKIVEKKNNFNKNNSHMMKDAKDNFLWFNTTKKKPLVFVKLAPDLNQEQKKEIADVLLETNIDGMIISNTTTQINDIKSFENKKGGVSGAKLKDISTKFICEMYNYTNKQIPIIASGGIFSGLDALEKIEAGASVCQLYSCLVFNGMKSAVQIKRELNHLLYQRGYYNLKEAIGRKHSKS

| SMILES | z-score [1] | z-score [2] | z-score [3] | composite z-score [4] | z-score [5] | z-score [6] | z-score [7] | z-score [8] | z-score [9] | composite z-score [10] |
| --- | --- | --- | --- | --- | --- | --- | --- | --- | --- | --- |
| C=CC[C@]1(C(=O)N(C)C)N=C(c2ccc(OCCCO)cc2)O[C@H]1c1ccccc1 | 0.549 | -2.54 (inactive) | 0.911 (inactive) | -0.588 (inactive) | -0.484 (inactive) | -0.689 (inactive) | 1.23 (inactive) | 0.771 (inactive) | 0.586 | 0.133 |
| CCN(CC)c1ccc(N2CC=CC34O[C@@H]5/C=C\CCCOC(=O)C5[C@H]3C(=O)N(CCCCCO)[C@@H]4C2=O)cc1 (stereo not given in full) | -0.162 | -0.606 (inactive) | 0.361 (inactive) | -0.706 (inactive) | -0.553 (inactive) | -0.27 (inactive) | -0.388 (inactive) | -0.241 (inactive) | 0.681 | -0.0264 |
| C[N+](C)(C)CCCC[C@@H]1NC(=O)[C@@H]2C[C@H](C(=O)NCCCCCNC(=O)CS)[C@H](c3cccc(OCCO)c3)N2C1=O | 0.839 | -0.385 (inactive) | 0.223 (inactive) | 1.09 (inactive) | -0.199 (inactive) | 0.342 (inactive) | 0.461 (inactive) | 0.983 (inactive) | 0.228 | -0.0562 |
| COc1ccc([Si](C)(C)[C@H]2[C@H](CCn3cc(CCO)nn3)O[C@@]3(C(=O)N(Cc4cccc(N5C(=O)c6cccc7cccc5c67)c4)c4ccccc43)[C@@H]2C)cc1 | -2.74 | 0.425 (inactive) | -6.02 (inactive) | -0.455 (inactive) | 1.76 (inactive) | 2.16 (inactive) | 2.38 (inactive) | 1.74 (inactive) | -5.82 | 0.235 |
| [N-]=[N+]=NCc1ccccc1C[C@@]1(C(=O)NCCN2CCOCC2)N=C(c2ccc(OCCCO)cc2)O[C@@H]1c1ccccc1CN=[N+]=[N-] | -0.709 | 0.326 (inactive) | -0.982 (inactive) | 1.06 (inactive) | 1.13 (inactive) | 1.15 (inactive) | 0.585 (inactive) | 0.239 (inactive) | -0.971 | 0.0905 |
| CC1=C2[C@@H](CCc3ccccc3)OB(O)C[C@@H]2[C@@H]2C(=O)C=CC(=O)[C@@H]2C1 | -0.548 | -17.6 (active) | -1.06 (inactive) | -3.6 (inactive) | 0.589 (inactive) | -0.055 (inactive) | -0.367 (inactive) | -0.0244 (inactive) | -1.13 | 0.0325 |
| C=C(CCCC)/C(=C/C[C@@H](OC(=O)c1ccncc1)c1ccccc1OCCO)c1cc(C(=O)OC)ccc1OC | -0.16 | 0.0793 (inactive) | -1.38 (inactive) | -0.455 (inactive) | 0.506 (inactive) | 0.111 (inactive) | 0.275 (inactive) | 0.223 (inactive) | -0.94 | 0.057 |
| [N-]=[N+]=NCc1ccccc1C[C@]1(C(=O)NCCN2CCOCC2)N=C(c2ccc(OCCCO)cc2)O[C@H]1c1ccccc1 | 0.383 | -2 (inactive) | -0.0784 (inactive) | -0.603 (inactive) | 0.193 (inactive) | -0.65 (inactive) | 1.24 (inactive) | 0.535 (inactive) | 0.166 | 0.131 |
| COC(=O)[C@@]1(Cc2ccc(OC)cc2)[C@H]2c3cc(C(=O)N4CCCC4)n(CCc4ccc(O)c(OC)c4)c3C[C@H]2CN1C(=O)c1ccccc1 | -0.21 | 0.768 (inactive) | -0.427 (inactive) | -0.474 (inactive) | 0.467 (inactive) | 0.279 (inactive) | -0.744 (inactive) | -0.939 (inactive) | -0.125 | 0.659 |
| COc1ccc(C#Cc2ccc3c(c2)[C@]2(C(=O)N3)[C@H](C(=O)O)[C@H]3C(=O)O[C@H](c4ccccc4)[C@H](c4ccccc4)N3[C@@H]2c2ccc(OCCO)cc2)cc1 | -0.182 | 0.773 (inactive) | 0.586 (inactive) | -15.6 (active) | 3.6 (inactive) | 2.51 (inactive) | 0.851 (inactive) | 0.377 (inactive) | 0.431 | 0.0811 |
| CCOC(=O)C1=CC[C@@H](c2ccc(N(CC)CC)cc2)N(S(=O)(=O)c2ccc(C)cc2)[C@H]1c1ccc([N+](=O)[O-])cc1 | -0.407 | -0.0341 (inactive) | -0.095 (inactive) | -0.719 (inactive) | 0.698 (inactive) | -0.101 (inactive) | -0.19 (inactive) | -0.0619 (inactive) | -1.06 | -0.0143 |
| CN(C)C(=O)[C@@]1(Cc2ccccc2N=[N+]=[N-])N=C(c2ccc(OCCCO)cc2)O[C@H]1c1ccccc1N=[N+]=[N-] | -0.663 | 0.582 (inactive) | -1.8 (inactive) | 1.32 (inactive) | -0.73 (inactive) | 2.9 (inactive) | 0.732 (inactive) | -0.421 (inactive) | -2.2 | 1.98 |
| COCCCNC(=O)[C@@]1(C)c2ccccc2C(=O)N(c2ccc(C)cn2)[C@H]1c1ccc(CO)cc1 | 0.361 | -0.156 (inactive) | -0.321 (inactive) | 0.0772 (inactive) | 0.112 (inactive) | -0.795 (inactive) | -0.0985 (inactive) | -0.087 (inactive) | 0.157 | 0.286 |
| CCCCCCC#C[Si](O[C@H](c1ccccc1)c1cn(Cc2cccc(Cl)c2)nn1)(C(C)C)C(C)C | 0.809 | -0.419 (inactive) | 1.31 (inactive) | -0.0872 (inactive) | 0.101 (inactive) | 0.738 (inactive) | 0.804 (inactive) | 1.19 (inactive) | 2.01 | -0.0447 |
| CC(C)C[C@@H]1NC(=O)[C@@H]2C[C@H](C(=O)NCc3ccc(F)cc3)[C@H](c3ccc(O)cc3)N2C1=O | -1.5 | 0.0288 (inactive) | 0.429 (inactive) | -1.36 (inactive) | 0.891 (inactive) | -0.647 (inactive) | -0.52 (inactive) | -1.2 (inactive) | 0.734 | 0.222 |
| CC(C)CN1C(=O)[C@@]2(Cc3ccccc31)c1ccccc1C(=O)N(Cc1ccccc1)[C@H]2c1ccc(CO)cc1 | -0.436 | 0.145 (inactive) | -0.765 (inactive) | -2.4 (inactive) | 0.745 (inactive) | -0.286 (inactive) | 0.109 (inactive) | -0.663 (inactive) | -0.904 | -0.25 |
| O=C1O[C@H](c2ccccc2)[C@H](c2ccccc2)N2[C@H]1[C@@H](C(=O)NC[C@H](O)c1ccccc1)[C@]1(C(=O)Nc3ccccc31)[C@H]2c1ccccc1OCCO | -2.69 | -0.251 (inactive) | -9.21 (active) | -0.719 (inactive) | 3.02 (inactive) | 1.75 (inactive) | 0.346 (inactive) | 0.784 (inactive) | -7.33 | 0.189 |
| CC(C)CNC(=O)[C@@]1(c2ccc([N+](=O)[O-])cc2)CC(=O)N(C(C)C)[C@@H]1c1ccc(CO)cc1 | -0.0273 | -0.78 (inactive) | 1.23 (inactive) | 1.14 (inactive) | -0.301 (inactive) | -0.738 (inactive) | 0.474 (inactive) | 1.53 (inactive) | 1.37 | -0.13 |
| CN(C)C(=O)[C@@]1(CCC(=O)OC(C)(C)C)COC(c2ccc(OCCCO)cc2)=N1 | 0.791 | -0.874 (inactive) | 0.265 (inactive) | -0.883 (inactive) | -0.512 (inactive) | -0.0602 (inactive) | 0.115 (inactive) | 0.465 (inactive) | -0.195 | -0.0559 |
| COCCOC(=O)N1C(=O)[C@@]2(c3cc(C#CCCO)ccc31)[C@H](c1ccc(OCCO)cc1)N1[C@H](c3ccccc3)[C@H](c3ccccc3)OC(=O)[C@H]1[C@@H]2C(=O)N1CCc2cc(OC)c(OC)cc2C1 | -0.398 | 1.28 (inactive) | -1.24 (inactive) | -1.02 (inactive) | 1.64 (inactive) | 3.35 (inactive) | 0.154 (inactive) | 0.554 (inactive) | 0.908 | -0.102 |
| COCCOC(=O)N1C(=O)[C@@]2(c3cc(C#CCNC(N)=O)ccc31)[C@H](C(N)=O)[C@H]1C(=O)O[C@H](c3ccccc3)[C@H](c3ccccc3)N1[C@@H]2c1ccc(OCCO)cc1 | -0.195 | 0.713 (inactive) | -0.508 (inactive) | 0.506 (inactive) | 0.995 (inactive) | 1.62 (inactive) | 0.152 (inactive) | -0.0952 (inactive) | -1.09 | -0.188 |
| O=C1NC(=O)C2C1C=CC(C(O)c1ccc3c(c1)OCO3)N2Nc1ccc(Cl)cc1Cl (stereo not given) | -0.996 | -14 (active) | -1.33 (inactive) | -0.703 (inactive) | 1.38 (inactive) | -0.101 (inactive) | -0.145 (inactive) | -2.73 (inactive) | -0.93 | 0.205 |
| COc1cc(NN2C(C(O)c3ccc(I)cc3)C=CC3C(=O)N(C)C(=O)C32)cc(OC)c1OC (stereo not given) | -1.7 | 0.643 (inactive) | -0.297 (inactive) | -0.698 (inactive) | 1.08 (inactive) | -0.377 (inactive) | 0.168 (inactive) | -0.413 (inactive) | -0.786 | 0.346 |
| O=C1O[C@H](c2ccccc2)[C@H](c2ccccc2)N2[C@H]1[C@@H](C(=O)N1CCCCCCC1)[C@]1(C(=O)Nc3ccc(C#CCCO)cc31)[C@H]2c1ccc(OCCO)cc1 | 1.08 | 0.905 (inactive) | 0.332 (inactive) | 0.521 (inactive) | 0.0568 (inactive) | -0.0365 (inactive) | 0.136 (inactive) | -0.656 (inactive) | 0.543 | 2.52 |
| O=c1c2ccc(Br)cc2nc(-c2ccccc2)n1Cc1cccc(O)c1 | -0.187 | -2.04 (inactive) | -1.1 (inactive) | 0.515 (inactive) | 0.186 (inactive) | 0.159 (inactive) | 0.362 (inactive) | 0.39 (inactive) | -0.0974 | -0.151 |
| O=C1NC(=O)C2C1C=CC(C(O)CCc1ccccc1)N2Nc1ccccn1 (stereo not given) | -0.875 | 0.725 (inactive) | -0.871 (inactive) | -0.505 (inactive) | 1.65 (inactive) | -1.07 (inactive) | 0.696 (inactive) | 1.07 (inactive) | -0.717 | 0.107 |
